# Measured values: PubChem BioAssay (Tox21)
# Records with an inconclusive call do not appear. Calls of active or inactive are those of the source. Calls follow the shape of the full dose curve.
# Experiment: qHTS assay for small molecule disruptors of the mitochondrial membrane potential - cell viability (AID 720634);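 also: human HepG2 liver cancer cells; nearly all actives have a fitted effect of over 20% in size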
# Settings: HepG2 viability, ATP luminescence (CellTiter-Glo), 1 h; series mostly up to 83.2 µM
# Source text: U.S. Tox21 Program National Center for Advancing Translational Sciences [NCATS] NIH Chemical Genomics Center [NCGC] U.S. Environmental Protection Agency [EPA] National Institutes of Environmental Health Sciences [NIEHS] National Toxicology Program [NTP] U.S. Food and Drug Administration [FDA] Tox21 Assay Overview: Mitochondrial membrane potential (MMP), one of the parameters for mitochondrial function, is generated by mitochondrial electron transport chain that creates an electrochemical gradient by a series of redox reactions. This gradient drives the synthesis of ATP, a crucial molecule for various cellular processes. Measuring MMP in living cells is commonly used to assess the effect of chemicals on mitochondrial function; decreases in MMP can be detected using lipophilic cationic fluorescent dyes. […] The dye accumulates in the mitochondria of healthy cells as aggregates, with red fluorescence. The mitochondrial potential decreases and the dye could not accumulate in the mitochondria and remains in the cytoplasm in monomers, with green fluorescence. In addition to the mitochondrial potential assay, these cells were also used to test the cytotoxicity by determining the cell viability in the culture based on the quantitation of ATP present. The cytotoxicity was measured in the same assay well of MMP assay.
# Tox21 Assay Protocol Summary: 2,000 HepG2 cells in 5 uL/well were dispensed into black, clear-bottom 1536-well plates using a Multidrop Combi (Thermo Scientific) dispenser. The assay plates were incubated for an overnight at 37 C to allow cells to attach to the wells, followed by the transfer of 23 nL compound or DMSO vehicle by a pin tool (Kalypsys). The plates were incubated for 1 hr at 37 C and 5% CO2, followed by the addition of 5 uL of 2X m-MPI dye into each well using Flying Reagent Dispenser (Aurora Discovery) and then CellTiter-Glo reagent was added at 4 uL/well and incubated 30 min at room temperature. Then luminescence intensity was quantified on a ViewLux CCD-based plate reader.
row,Structure (SMILES),outcome
1,CCO/C=C1\N=C(c2ccccc2)OC1=O,inactive
2,O=c1[nH]c(=O)c2cn[nH]c2[nH]1,inactive
3,CC(=O)OC1CCC(C(C)(C)C)CC1 (stereo not given),inactive
4,CC(C)C(C)C,inactive
5,Cc1nnc(C(=O)NC(C)(C)c2nc(C(=O)NCc3ccc(F)cc3)c(O)c(=O)n2C)o1,inactive
6,CC(=O)OC/C=C(/C)CCC=C(C)C,inactive
7,CCCCNCC,inactive
8,CN(C)CCc1c[nH]c2ccc(CS(=O)(=O)N3CCCC3)cc12,inactive
9,CCCCCCCCOCCC#N,inactive
10,CCOCCOCCOC(C)=O,inactive
11,CC(=O)Oc1ccc(C(C)=O)cc1,inactive
12,Cc1ccc2ccccc2n1,inactive
13,C[C@]12C=CC(=O)C=C1[C@@H](F)C[C@@H]1[C@@H]2[C@@H](O)C[C@@]2(C)[C@H]1CC[C@]2(O)C(=O)CO,inactive
14,CC1(C)C(=O)C(C)(C)C1=O,inactive
15,O=C(CCBr)N1CCN(C(=O)CCBr)CC1,inactive
16,NCC1CCC(C(=O)Oc2ccc(CCC(=O)O)cc2)CC1 (stereo not given),inactive
17,Cc1ccc2cccnc2c1,inactive
18,COCCCOc1cc(C[C@@H](C[C@H](N)[C@@H](O)C[C@H](C(=O)NCC(C)(C)C(N)=O)C(C)C)C(C)C)ccc1OC,inactive
19,Cc1ccc(N)nc1,inactive
20,CC/C=C\CCOC(=O)c1ccccc1,inactive

row,Structure (SMILES),outcome
1,CC(C)(Sc1cc(C(C)(C)C)c(O)c(C(C)(C)C)c1)Sc1cc(C(C)(C)C)c(O)c(C(C)(C)C)c1,inactive
2,CCCCCCCCCCCCCCCC/C=C/C1CC(=O)OC1=O (stereo not given),inactive
3,Cc1ccc(S(=O)(=O)NC(=O)NN2CC3CCCC3C2)cc1 (stereo not given),inactive
4,NNC(=O)OCc1ccccc1,inactive
5,CC(CN1CC(=O)NC(=O)C1)N1CC(=O)NC(=O)C1 (stereo not given),inactive
6,N#CC1(N)CCCCC1,inactive
7,COC(=O)c1c(C)cc(O)c(C)c1O,inactive
8,O=C(c1ccccc1)c1cccc(O)c1,inactive
9,CN(C)c1cc(NC(=O)CNC(C)(C)C)c(O)c2c1C[C@H]1C[C@H]3[C@H](N(C)C)C(=O)C(C(N)=O)=C(O)[C@@]3(O)C(=O)C1=C2O,inactive
10,CC1(C)CC(N)CC(C)(C)N1,inactive
11,O=C(OOC(=O)c1ccccc1)c1ccccc1,inactive
12,CCCCC(CC)CCC(CC(C)C)OS(=O)(=O)O (stereo not given),inactive
13,C=COCCCCO,inactive
14,Nc1cc(S(=O)(=O)O)ccc1O,inactive
15,CCOC(=O)c1ccc(N(C)C)cc1,inactive
16,CCCCS,inactive
17,O=C(O)Cc1ccccc1Oc1ccc(Cl)cc1Cl,inactive
18,CC(C)(C)OC(=O)c1ccccc1C(=O)O,inactive
19,C[C@@H](CN1CC(=O)NC(=O)C1)N1CC(=O)NC(=O)C1,inactive
20,COc1cc(OC)cc(OC)c1,inactive
